{"source": "PubChem BioAssay AID1053185", "about": "(Broad Institute, 2014)", "note": "Results with a measured potency or affinity are listed apart. Calls of active or inactive are those of the source.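 How the source made its calls: active means cell killing with fitted half-maximal concentration at most twice the top valid dose; inconclusive means flat partial loss of 30 to 70%, or poor fit; inactive means the rest.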"}
{"experiment": "HEK293 cell viability loss – cherry-picked samples, cytotoxicity control, dose response (AID 1053185)", "settings": "HEK293T viability, ATP luminescence, 72 h; series mostly up to 26 µM"}
{"molecule": "CNC[C@@H]1Oc2cc(C#Cc3ccccc3OC)ccc2S(=O)(=O)N([C@H](C)CO)C[C@H]1C", "outcome": "inactive"}
{"molecule": "CN(C)C(=O)c1cccc(-c2ccc(C3[C@@H]4CN(Cc5ccccc5F)C[C@H]3N4)cc2)c1", "note": "(some centres undefined)", "outcome": "inactive"}
{"molecule": "C/C=C/c1ccc([C@H]2[C@@H](CO)N3C(=O)CN(Cc4ccc(F)cc4)C[C@@H]23)cc1", "outcome": "inactive"}
{"molecule": "O=S(=O)(c1ccc(F)cc1)N1C[C@@H]2N[C@H](C1)C2c1ccc(/C=C/c2ccccc2)cc1", "note": "(some centres undefined)", "outcome": "inactive"}
{"molecule": "COc1cccc(-c2cccc(-c3nc(C(=O)Nc4ccc(-c5ccccc5)cc4)cc4c3[C@@H](CCO)N(S(=O)C(C)(C)C)C4)c2)c1", "note": "(some centres undefined)", "outcome": "inactive"}
{"molecule": "C[C@@H]1CN([C@@H](C)CO)C(=O)Cc2cc(NC(=O)C3CCCCC3)ccc2O[C@@H]1CN(C)Cc1ccc(Cl)c(Cl)c1", "outcome": "inactive"}
{"molecule": "COc1cc(CN2C[C@@H]3N[C@H](C2)C3c2ccc(-c3ccc(C#N)cc3)cc2)cc(OC)c1", "note": "(some centres undefined)", "outcome": "inactive"}
{"molecule": "COc1ccc2c3c(n(C)c2c1)[C@@H](CO)N(CC1CC1)CC31CN(C(=O)c2ccc3c(c2)OCO3)C1", "outcome": "inactive"}
{"molecule": "CO[C@@H](CN(C)Cc1cc(F)ccc1F)[C@@H](C)CN(C(=O)Nc1ccc(C(F)(F)F)cc1)[C@H](C)CO", "outcome": "inactive"}
